CHX counter: Cycloheximide Counterscreen for Small Molecule Inhibitors of Shiga Toxin; 300,000 tested, 12% active; AID 2314, 2010; cell reporter, cycloheximide protein synthesis inhibition counterscreen; max response, %; in the data active = max response mostly above about 13%, no sharp cut-off; inactive = mostly below about 14%; also: read at 38.3 µM for the half of the compounds with a filed dose; 0% is about no effect
Shiga inhibitor: A qHTS for Small Molecule Inhibitors of Shiga Toxin; 290,000 tested, 9.2% active; Vero cells, Shiga toxin protein synthesis inhibition reporter; AID 2315, 2010; inhibition, % at 38.7 µM; in the data active = inhibition mostly above about 28%, no sharp cut-off; inactive = mostly below about 43%; also: 0% is about no effect
Pf growth 48h: Primary qHTS for delayed death inhibitors of the malarial parasite plastid, 48 hour incubation; P. falciparum luciferase growth in erythrocytes, 48 h; Potency, µM (highest dose often 28.7 µM), for inactives: top-dose activity change, negative = inhibition, actives largely listed as inhibitors; 310,000 tested, 5.9% active; also: potency is read from the fitted curve at half-maximal effect; % is scaled to controls: 0 for no effect and ±100 for the full control effect
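Erythrocytes infected with P. falciparum carrying an integrated firefly luciferase reporter (2% hematocrit, 0.1% parasitemia final) were exposed to compounds in RPMI 1640 with 0.5% Albumax at 37 C, 5% CO2. Growth inhibition was scored as reduced luminescence.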
Pf growth 96h: Primary qHTS for delayed death inhibitors of the malarial parasite plastid, 96 hour incubation | Potency, µM (series often up to 28.7 µM), for the others: at the highest dose activity change, negative = inhibition, hits mostly inhibitors | P. falciparum luciferase reporter growth, 96 h | 320,000 tested, 6.9% active | AID 504834, 2011; also: potency is read from the fitted curve at half-maximal effect; % is scaled to controls: 0 for no effect and ±100 for the full control effect
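Two parasite generations (96 h, 37 C, 5% CO2) of compound exposure in infected erythrocytes (0.05% parasitemia, 2% hematocrit). Luciferase-reporter P. falciparum; decreased luminescence indicates inhibited growth, aimed at apicoplast-acting delayed death.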
NS1 function inh: qHTS Assay for Inhibitors of Influenza NS1 Protein Function. Potency, µM (top dose mostly 46.1 µM), inactives show at the top dose activity, positive = more growth. 270,000 tested, 0.4% active; calls by dose curve; also: potency is read from the fitted curve at half-maximal effect; actives are rising curves; nearly all actives have a fitted effect of over 50% in size
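OD600 was taken as the measure of yeast growth restored by compound in an NS1-expressing S. cerevisiae strain. Cells had been washed out of glucose medium and diluted 1:100 into galactose -URA medium, pH 6.0.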
* hit, by the source's call; i = inactive; ? = inconclusive; . = no result shown. This is a sample that favours compounds with a hit; in the whole collection about 21% have one here. Unless noted, calls follow the shape of the dose curve; as a rule, active = well fitted inhibition curve with a large enough effect; inconclusive = small, poorly fitted or top-dose-only effect, or another doubt; inactive = no such curve, though single readings can be large or run the other way.

SMILES | CHX counter | Shiga inhibitor | Pf growth 48h | Pf growth 96h | NS1 function inh
CC(=O)Oc1ccc(-c2csc(Nc3ccc(Cl)cn3)n2)cc1 | 41.7* | 39.3* | -3.5% | 10.7% | -77.7%
O=C(NC1CCCCCCC1)NC1CCCCC1 | 26.1* | 22.8 | 119.5% | 161.7% | -4.5%
Cc1ccc(S(=O)(=O)N2CCCC2CNC(=O)c2ccc3c(c2)OCO3)cc1 (stereo unspecified) | . | . | ? | 14.7µM* | .
O=C(Nc1ccc(N2CCOCC2)nc1)c1ccc(C(F)(F)F)cc1 | 10.4 | 2.8 | -12.8% | ? | .
COc1ccc(N(CC(=O)N2CCN(c3cc(C)ccc3C)CC2)S(=O)(=O)c2c(C)noc2C)cc1 | 1.6 | 1.2 | 9.28µM* | 13.1µM* | 1.3%
CC(=O)c1c(C)[nH]c(C(=O)Nc2ccc(Cl)cc2F)c1C | 31.6* | 115.7* | 63.1% | 20.5% | 0.5%
Cc1nc2sccn2c(=O)c1S(=O)(=O)N1CCN(c2cccc(Cl)c2)CC1 | 1.4 | -1.5 | 8.0% | ? | 7.3%
Cc1nonc1C1CCCN1C(=O)c1cc(COc2ccc(F)cc2F)on1 (stereo unspecified) | 41.1* | 102.6* | 48.6% | ? | -4.2%
COc1ccc(C/C(C)=N/NS(=O)(=O)c2ccc(Br)cc2)cc1 | 8.6 | -1.9 | 14.1% | ? | .
CC1C(=O)N2CCCc3cc(S(=O)(=O)N4CCN(c5ccccc5F)CC4)cc1c32 (stereo unspecified) | 1.2 | -2.8 | 11.7µM* | 20.3% | 24.5%
Cc1nc2c(-c3ccc(F)cc3)cnn2c(N)c1-c1ccc(F)cc1 | 61.1* | 93.0* | -76.9% | ? | 2.1%
C/C(=N\O)c1ccc2[nH]ccc2c1 | 15.1* | 37.6 | 84.3% | 0.0% | 15.8%
O=C(/C=C/c1ccccc1)Nn1cnc2ccccc2c1=O | 21.5* | 29.1 | 35.4% | ? | -2.8%
COc1cc(NC(C)CCCN)c2ncccc2c1Oc1ccccc1 (stereo unspecified) | -3.6 | -4.7 | ? | 2.08µM* | 9.4%
CC1CC(C)CN(C(=O)CSCC(=O)O)C1 (stereo unspecified) | -1.7 | 9.1 | 19.5% | 41.4% | 12.2%
Cc1nc2c(C)cccn2c1/C(O)=C1\C(=O)C(=O)N(CCN(C)C)C1c1ccccc1 (stereo unspecified) | 4.2 | 14.8 | 8.3% | 18.8% | 1.8%
CC1(OC(=O)C2CCCC2)C(=O)C=C2C=C(c3ccsc3)N(CCCCO)C=C2C1=O (stereo unspecified) | -6.7 | -6.5 | ? | ? | 4.0%
NC1=NC2(CCCCC2)N=C(Nc2ccc(F)cc2F)N1 | -1.9 | -11.7 | ? | 3.7µM* | ?
O=C(Nc1cccc(Br)c1)c1ccc2c(c1)SC1=NS(=O)(=O)CCN12 | . | . | 11.7µM* | 11.7µM* | .
CC(C)OCCCNc1nc2c([nH]1)c(=O)n(C)c(=O)n2C | -11.7 | -14.5 | 12.8% | . | 7.2%
Cc1ccc(C(=O)NC2c3ccccc3-c3ccccc32)cc1 | -1.8 | -1.7 | 1.4% | -20.9% | 7.8%
CN=c1scc(-c2ccc(Br)cc2)n1C | 2.5 | -10.8 | 9.9% | . | 1.5%
COc1cccc(NC(=O)CN(C)C(=O)c2ccccc2-c2nc3ccccc3s2)c1 | . | . | -3.7% | ? | .
CC(=O)/C(=N\Nc1ccc(Cl)cc1)Sc1nnc(-c2ccccc2)n1-c1ccccc1 | -6.4 | -12.1 | -22.2% | 14.7µM* | -0.1%
Cc1cccn2cc(CCNS(=O)(=O)c3cccs3)nc12 | 20.7* | 53.2 | 13.6% | 21.0% | -1.4%
SMILES | CHX counter | Shiga inhibitor | Pf growth 48h | Pf growth 96h | NS1 function inh
O=C(Nc1nnc(SCc2cccc(F)c2)s1)c1ccco1 | 3.3 | 20.1 | 6.2% | 14.4% | .
Cc1ccc(NC(=O)NCCCN2CCOCC2)cc1 | -2.1 | 16.1 | -6.0% | 7.3% | 4.1%
O=C(Nc1ccc(F)cc1F)c1ccccc1NC(=O)C1CC=CCC1C(=O)O (stereo unspecified) | 26.5 | 32.6 | -3.2% | ? | -1.3%
Clc1ccc(Nc2nc(NCCN3CCOCC3)nc(N3CCOCC3)n2)cc1 | -2.5 | -1.0 | ? | ? | -6.6%
Clc1cccc(Nc2nc(-c3ccncc3)cs2)c1 | -0.5 | -5.5 | -4.1% | 29.7% | 1.7%
O=C(NCCC1=CCCCC1)NC12CC3CC(CC(C3)C1)C2 | 43.7* | 70.3* | -4.2% | -100.9% | -55.6%
CCN(CC)S(=O)(=O)c1ccc2c(c1)c(C(=O)O)cn2C | -2.0 | -24.3 | 7.7% | 6.57µM* | 1.9%
O=[N+]([O-])c1cccnc1NCCc1ccccc1 | 36.8* | 67.3* | 223.9% | 191.7% | -2.9%
CCOc1ccc(S(=O)(=O)n2cnc(C)c2)cc1 | -0.6 | -5.1 | ? | 202.3% | -12.3%
CCCc1ccc(OCc2ccc(C(=O)N/N=C/c3cccnc3)o2)cc1 | 68.4* | 109.6* | 22.7% | 32.8% | -13.2%
COc1ccc2nc(SC(C)C(=O)NC3CCCC3)[nH]c2c1 (stereo unspecified) | . | . | ? | -13.3% | .
Cc1ccc(N2C(=O)Nc3cc(Cl)c(Cl)cc3N2O)cc1Cl | -3.1 | -15.0 | ? | 27.2% | .
CCN(CC)CCCNC(=O)c1sc2ncn(CC(=O)Nc3ccc(C)c(Cl)c3)c(=O)c2c1C | -4.8 | -9.9 | 13.1µM* | -4.8% | .
Cc1ccc(CNC(=O)[C@H](Cc2ccccc2)NC(=O)C2CCNCC2)cc1 | -0.7 | -5.5 | 2.5% | 17.9% | -14.1%
CC1(C)CC(CC(=O)O)(c2ccc(F)cc2)CCO1 (stereo unspecified) | -2.0 | -8.2 | . | ? | -3.9%
COc1ccc(-c2nnc(NC(=O)C3CCCO3)s2)cc1 (stereo unspecified) | 37.8* | 129.7* | 133.0% | -22.9% | -14.2%
CCOc1ccccc1OC(=O)c1cc2ccccc2oc1=O | 19.6 | 20.6 | 9.7% | ? | -9.9%
Cn1c(=O)c2c(nc(NN=C3CCCC3)n2C)n(C)c1=O | 1.5 | -5.2 | 14.4% | 5.6% | 4.8%
Cn1cc(CNC(=O)c2cc(COc3ccc4c(c3)CCCC4)on2)cn1 | 23.0* | 15.5 | -1.8% | ? | -17.0%
Cc1ccc2c(c1)C(=O)OC1(O)C3C4C=CC(C4)C3C(=O)N21 (stereo unspecified) | 11.0 | 16.4 | 4.2% | 14.7% | 4.7%
C#CCOCCOCCOCCNc1nc(N2CCN(C(=O)C(Cc3ccc(O)cc3)n3cc(C(N)C(C)CC)nn3)CC2)nc(N2CCN(C(=O)C(Cc3ccc(O)cc3)n3cc(C(N)C(C)CC)nn3)CC2)n1 (stereo unspecified) | -1.5 | -17.1 | 9.28µM* | 9.28µM* | 9.6%
Oc1cccc(Nc2nc(NCC3CCCO3)c3ccccc3n2)c1 (stereo unspecified) | 7.6 | 10.8 | 0.37µM* | -17.7% | -10.6%
CC(C)CNC(=O)C(=O)Nc1cc2c3c(c1)C(C)C(=O)N3CCC2 (stereo unspecified) | 1.4 | -3.7 | -23.8% | 14.7µM* | 18.0%
CCOc1ccc(-n2c(=O)[nH]cc(C(=O)Nc3ccc(OC)c(OC)c3)c2=O)cc1 | -4.7 | -13.4 | 52.5% | -3.2% | .
Cn1c(=O)[nH]c(=O)c2c1nc(N1CCCC1)n2CCSc1nc2ccccc2[nH]1 | -1.2 | -3.7 | . | 11.6% | -5.9%
CCOc1ccc(C(NC(=O)CC)c2c(O)ccc3ccccc23)cc1 (stereo unspecified) | -1.4 | -9.6 | 13.1µM* | ? | 24.2%
